SMILES strings stand for the structures. Screen size: about 65,000 compounds; about 2,100 (3.2%) showed an effect of 50% or more. The median lay at about -52%. Shown is part of a subset that was picked to be rich in strong results.

For the test, the system named is Plasmodium falciparum. Kind of test: Screen against P. falciparum Asexual Blood Stage (ABS), at 5uM. The test is classed as functional, Dd2. The settings on record: tested at 5 uM.
For the compound `Cc1c(NC(=O)N(C)CCO)cccc1OC1CCCC1`, the INHIBITION is -65.2%.

In the case of `CCc1ccc(NC(=O)CCN2CC(n3nc(C)cc3C)C2)cc1`, the INHIBITION is recorded as -12.9%.

With `COc1ccc(C(C)NCc2c[nH]nc2C)cc1OC` (configuration not stated), the INHIBITION is given as -59.7%.

On to `COC(=O)CN1CCN(c2nc3c(s2)c(C)nn3C)C(C)C1=O` (configuration not stated), for which the INHIBITION is reported as -88%.

Regarding `c1cnc(Nc2cc(CCC3CCNCC3)ccn2)cn1`, the INHIBITION is given as -32%.

As to `CN1CCCC1CCn1ccnc1-c1nc(-c2ccccc2)no1` (configuration not stated), the INHIBITION was determined as 57.6%.

For the compound `COc1ccc(-c2cc(CNc3ncnc4c3CCNCC4)no2)cc1`, the INHIBITION came to 16%.

As to `Cc1c[nH]c(C2COCCN2C(=O)c2n[nH]c(=O)c3ccccc23)n1` (configuration not stated), the INHIBITION was -96.3%.

Consider `Cn1nc(C2CCCN(Cc3ccccc3)C2)c2nccnc21` (configuration not stated), for which the INHIBITION is recorded as -26.5%.

On to `O=C1CC(CNc2cncc(Cl)n2)c2ccccc2N1` (configuration not stated), for which the INHIBITION is on record as 66.1%.

Regarding `Cc1nc(CCNC2CCN(Cc3ccccc3)C2)sc1C` (configuration not stated), the INHIBITION was found to be 53.5%.

Regarding `CCN(Cc1cnn(C)c1)C[C@H]1CC[C@@H](Cc2ccc(OC)nc2)O1`, the INHIBITION is listed as 4.73%.

Consider `COc1ccc(NC2CCCN(Cc3cnc(N(C)C)s3)C2)cc1OC` (configuration not stated), for which the INHIBITION is on record as -54.2%.

Regarding `Cc1nc(C)n(CC2CCCN2Cc2nc3ccccc3nc2C)n1` (configuration not stated), the INHIBITION is 31.2%.

As to `COCCN1CCN(Cc2c(C)noc2C)Cc2ccc(C)nc21`, the INHIBITION is on record as -54%.

`c1cnc(N2CC[C@@H]3O[C@@H](COCc4cccnc4)CC[C@@H]32)nc1`: the INHIBITION is given as -60.3%.

In the case of `CC(=O)Cn1c(C)cc(=O)c2cc(F)ccc21`, the INHIBITION is -152%.

For the compound `Oc1coc2cc(OC[C@@H]3CCCN4CCCC[C@H]34)ccc12`, the INHIBITION was -8.29%.

In the case of `Cc1ccccc1OCC1CCCN(C(=O)CNC(=O)N(C)C)C1` (configuration not stated), the INHIBITION is given as -158%.

Turning to `N#Cc1cc(C#N)c(SCC(=O)Nc2ccc(F)cc2)nc1N`, the INHIBITION is given as 67.3%.

On to `CCN1CCOC(CNCc2ccccc2OCc2cccnc2)C1` (configuration not stated), for which the INHIBITION is listed as 28.1%.

For the compound `CCS(=O)(=O)CC(=O)NCC1(c2c(F)cccc2F)CCCC1`, the INHIBITION was -90.7%.

In the case of `CO[C@H]1CN(C(=O)OC(C)(C)C)CC1NCc1ccoc1` (some centres not stated), the INHIBITION is -73.1%.

`Cc1ccc(CN2CCC3(CC(=O)N(c4ccc5c(c4)OCO5)C3)C2)o1` (configuration not stated): the INHIBITION is reported as -11.7%.

As to `Cn1nc(C2CCCN(Cc3ccc(F)c(F)c3)C2)c2nccnc21` (configuration not stated), the INHIBITION was 23.4%.

In the case of `COCCN(C)C(=O)c1nc2c(s1)CCCN2c1ccc(C)nn1`, the INHIBITION is listed as -53.3%.

`COc1cc2c(cc1CN1CCc3sccc3C1C)OCO2` (configuration not stated): the INHIBITION came out at 69.3%.

For the compound `c1ccc(-c2cc(CNCCN3CCOCC3)c3nnnn3c2)cc1`, the INHIBITION is -57.2%.

`CN(C)C[C@@H]1CN(Cc2ccccc2C#N)C[C@@H]1CO`: the INHIBITION was -47.7%.

`Cc1cccc(C(C(=O)NC(C)(C)CN2CCCC2)N(C)C)c1` (configuration not stated): the INHIBITION was 38.5%.

As for `Cn1c(=O)c2c(n3ncnc13)NC(=O)CC2c1ccc(F)cc1` (configuration not stated), the INHIBITION is recorded as -53.6%.

On to `CN(C)c1ccc(C(=O)N2CCCC(n3cccn3)C2)cn1` (configuration not stated), for which the INHIBITION was -240%.

For the compound `Cc1noc(C)c1CN1C[C@@H]2CCCO[C@@H]2[C@H](Nc2ccccn2)C1`, the INHIBITION is -37.5%.

`Cn1ccnc1C(NCc1ccccc1)c1ccc(F)cc1` (configuration not stated): the INHIBITION is given as -60.5%.

Take `c1cncc(OC2CCN(CCn3cc4ccccc4n3)CC2)c1`: the INHIBITION was -47.4%.

On to `O=C(NCC(O)COc1ccccc1)Nc1nncs1` (configuration not stated), for which the INHIBITION is recorded as -50.2%.

For `C=C1C(C)(C)[C@@H]2CC[C@]1(C(=O)N1CCC(n3cc(CO)nn3)CC1)C2`, the INHIBITION is recorded as -90.8%.

As to `O=C(c1c(F)cc(Br)cc1F)N1CCc2cnccc21`, the INHIBITION is -110%.

`CCN1C[C@@H]2CN(S(=O)(=O)c3cccs3)C[C@@H]2C1=O`: the INHIBITION worked out at 64.6%.

As for `COC(=O)c1ccc(N2CCN(C(=O)c3cccnc3)C(C)C2)cc1` (configuration not stated), the INHIBITION turned out to be -5.1%.

Take `COc1ccc2nc(C[C@@H]3C[C@@H](C(C)C)[C@H](CN)C=C3C)[nH]c2n1`: the INHIBITION came out at 68.7%.

On to `CC(=O)N1CCCC1c1ccnc(Nc2cncnc2)n1` (configuration not stated), for which the INHIBITION was -101%.

As for `COCCO[C@H]1CCN(Cc2ccsc2)[C@H]1Cc1cccnc1`, the INHIBITION is 14.6%.

Regarding `CN(C)CC(=O)N1CC2(CCN(C(=O)Nc3ccccc3)C2)C1`, the INHIBITION was 50%.

In the case of `COc1ccc(CC2(CO)CCN(c3cc(C(N)=O)ccn3)CC2)cc1`, the INHIBITION is given as -129%.

In the case of `CN(C)c1cc(C(=O)N2CCCCCC2)ccn1`, the INHIBITION is -8.55%.

On to `Cc1ncsc1C(=O)N1CCC(O)(Cn2c(C)cc3ccncc32)CC1`, for which the INHIBITION is given as -64.6%.

In the case of `Cc1ccc(C(F)(F)F)cc1C(=O)N[C@H]1CN(CCO)C[C@@H]1C1CC1`, the INHIBITION was determined as 63.9%.

For the compound `CN(Cc1cnn(C)c1)C1CCCN(Cc2noc(C3CC3)n2)C1` (configuration not stated), the INHIBITION is reported as -39.7%.

Consider `Cc1nc(CNCC2CN(C)CCO2)cs1` (configuration not stated), for which the INHIBITION was -102%.

Take `Cc1cnc(N2CCC(OCCN3CCCCC3)C2)nc1C` (configuration not stated): the INHIBITION was 23.5%.

For the compound `CC(O)CN1CCC(CNCc2ccccc2OC(F)(F)F)CC1` (configuration not stated), the INHIBITION was determined as 67.7%.

The record behind these values is ChEMBL document CHEMBL4513216, “Probing the Open Global Health Chemical Diversity Library for Multistage-Active Starting Points for Next-Generation Antimalarials” (ACS Infect Dis, 2020).
